# Article PMC5540273 (PLoS ONE, 2017)
# Legend:
# Details in all cases: concentration: 1 μM, replicates: in singlicate; n = 1
# [1] = system: ACVR2B
# [2] = system: ACVRL1
# [3] = system: T1, ADCK3
# T1 construct: gene CABC1
# [4] = system: ADCK4
# [5] = system: AKT1
# [6] = system: AKT2
# [7] = system: AKT3
# [8] = system: ALK
# [9] = system: T2, AMPK-alpha1
# T2 construct: gene PRKAA1
# [10] = system: T3, AMPK-alpha2
# T3 construct: gene PRKAA2
# [11] = system: ANKK1
# [12] = system: T4, ARK5
# T4 construct: gene NUAK1
# [13] = system: T5, ASK1
# T5 construct: gene MAP3K5
# [14] = system: T6, ASK2
# T6 construct: gene MAP3K6
# [15] = system: AURKA
# [16] = system: AURKB
# [17] = system: AURKC
# [18] = system: AXL
# [19] = system: T7, BIKE
# T7 construct: gene BMP2K
# [20] = system: BLK
# 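Note: KINOMEscan kinase panel screen.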
SMILES,%Inh [1] [%],%Inh [2] [%],%Inh [3] [%],%Inh [4] [%],%Inh [5] [%],%Inh [6] [%],%Inh [7] [%],%Inh [8] [%],%Inh [9] [%],%Inh [10] [%],%Inh [11] [%],%Inh [12] [%],%Inh [13] [%],%Inh [14] [%],%Inh [15] [%],%Inh [16] [%],%Inh [17] [%],%Inh [18] [%],%Inh [19] [%],%Inh [20] [%]
Cc1ccccc1-n1cnc2c(N)ncnc21 [SKF-97510],0,0,8,0,8,0,0,0,0,0,0,0,7,0,0,0,0,0,0,9
Cc1cc(N2Cc3ccccc3C2)nc(Nc2ccc(S(=O)(=O)N3CCOCC3)cc2)n1.Cl [GSK1669917],0,0,7,8,96.3,0,0,5,0,16,24,0,0,0,0,0,0,0,9,16
COc1cccc(NC(=O)NC2CCN(c3ccnc(Nc4ccc(F)cc4)n3)C2)c1 (stereo not drawn) [GSK1379721],4,0,1,22,0,0,0,24,0,0,4,9,8,4,21,0,8,0,0,0
Nc1ncnc2[nH]c(-c3ccccc3)nc12 [AH5015],0,0,25,12,0,9,0,33,2,17,14,0,5,20,100,24,14,0,24,10
Cc1csc(-c2nc(Nc3ccncc3)c3ccccc3n2)n1 [GW869640],4,7,14,0,0,3,15,43,12,11,18,0,11,37,41,45,1,0,0,5
Fc1cccc(COc2nnc(-c3ccc4c(c3)CCO4)o2)c1,100,0,0,0,0,20,11,7,6,0,0,5,0,23,15,37,0,0,0,0
Cc1nnc(-c2ccc3occ(-c4ccc(S(C)=O)cc4)c3c2)[nH]1 (stereo not drawn),14,0,0,0,5,4,0,0,99.1,6,28,6,0,3,25,49,0,24,0,0
Cl.NC(=O)c1cccc(Nc2nccc(Nc3ccc(Oc4cccc(Cl)c4)c(Cl)c3)n2)c1 [GW659008],14,0,5,32,0,8,0,24,42,33,0,0,0,0,6,49,21,12,33,84
CCn1c(-c2ccccn2)nc2cnccc21 [SB-736398],0,0,56,6,0,19,0,34,5,10,0,0,17,0,0,3,7,12,16,9
Cn1ccc2ncnc(Oc3ccc(NC(=O)Nc4ccccc4)cc3)c21,0,0,12,5,13,0,0,0,0,2,0,4,16,0,15,93.7,84,0,0,2
O=C(Nc1ccc2c(c1)OCO2)NC1CCN(c2ccnc(Nc3ccc(F)cc3)n2)C1 (stereo not drawn) [GSK1379724],0,0,6,36,0,0,0,29,10,0,0,8,3,0,0,99.4,52,5,27,19
Cn1ccc2ncnc(Oc3cccc(C(=O)Nc4ccccc4)c3)c21,1,0,6,17,0,0,10,0,0,0,28,14,0,0,21,0,26,3,14,1
CCCc1ccc(S(=O)(=O)NC2CCN(c3ccnc(Nc4ccc(F)cc4)n3)C2)cc1 (stereo not drawn) [GSK1379715],0,0,14,34,0,100,0,32,6,0,0,0,2,0,0,29,5,12,0,0
CC(=O)Nc1nc2cnc(Nc3cc(NC(=O)c4cccc(CCC#N)c4)ccc3C)nc2s1,0,15,4,0,17,33,0,0,8,7,0,7,0,16,12,18,7,0,10,0
COc1cccc(-c2cc(-c3c[nH]nc3-c3ccccn3)ccn2)c1 [GW680338],18,0,25,26,0,0,0,34,7,0,13,0,0,27,0,0,89,7,54,8
COc1ccc(CNC(=O)NC2CCN(c3ccnc(Nc4cc(OC)c(OC)c(OC)c4)n3)C2)cc1 (stereo not drawn) [GSK1379748],0,0,24,76,0,0,0,27,10,0,33,25,0,12,79,84,60,8,25,0
COc1ccccc1CNC(=O)c1cc(C(=O)c2ccccc2C)c[nH]1 [GSK364507],0,0,13,34,0,17,0,21,0,0,0,10,0,2,100,22,11,8,0,17
C[C@@H]1CCCCN1c1cc(-c2ccc3c(N)n[nH]c3c2)nc(N)n1 [GSK2258759],0,0,14,20,0,0,0,0,0,0,17,0,0,0,82,0,14,0,26,0
O=C(Nc1ccccc1)Nc1cccc(Oc2ccc3nccn3n2)c1,6,0,5,18,32,0,20,17,11,0,0,0,0,0,0,8,26,7,0,0
NC(=O)c1nnc2ccccc2c1N,24,0,81,1,7,0,0,24,25,6,34,0,20,40,0,32,40,19,51,0
Cl.O=C(Nc1cccc(-c2nn3ncccc3c2-c2ccnc(Nc3cccnc3)n2)c1)c1c(F)cccc1F [GSK312879],0,2,27,2,0,19,10,24,0,12,16,0,0,13,0,24,19,11,31,2
